The results in this text go back to PubChem BioAssay (EPA / NIEHS).

Where “and” joins values, the source holds several entries; their conditions need not be identical. Equal values may be shown once. Inconclusive results are not listed. The source holds several records for some structures; these can differ, active in one and inactive in another. Calls of active or inactive are those of the source. Rule for the calls: active = hit-call score of the fitted dose curve at least 0.9, where 1 is the maximum; inconclusive = response in the unintended direction; inactive = score below 0.9.

The nature of assay [1]: ATG_M_06_XSP2: Attagene TRANS-FACTORIAL Multi-Species (XSP2) HepG2 Assay for M06 Transcription Factor (Internal Marker) (AID 2283811).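 Note: hits are increases in signal above the DMSO baseline.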 An outline of the steps:
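HepG2 cells transiently transfected with GAL4-UAS multi-reporter constructs, dosed 24 h with 3 nM 6-alpha-fluorotestosterone plus 1.5 nM norgestrel present to stimulate androgen receptor. Reporter mRNA quantified by RT-PCR, 6-FAM labelling, HpaI digestion and capillary electrophoresis; gain-of-signal fitted versus DMSO baseline.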

The test system of assay [2] is turtle Estrogen Receptor (ERa), gene 101933533. In words: ATG_trERa_XSP2: Attagene TRANS-FACTORIAL Multi-Species (XSP2) HepG2 Assay for turtle Estrogen Receptor (ERa) (AID 2283812).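 Note: human HepG2 liver cells transiently expressing turtle ERa-Gal4 chimeric receptor; actives raise reporter signal above DMSO so AC50 reflects agonist activity.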 An outline of the steps:
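HepG2 cells transiently transfected with GAL4-UAS reporter units expressing turtle ERa-Gal4 chimera. Reporter mRNA measured after 24 h dosing by RT-PCR, fluorescent labelling and capillary electrophoresis; gain of signal fitted versus DMSO.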

Assay [3] addresses Estrogen receptor beta (Homo sapiens) (UniProt Q92731). Kind of assay: ATG_hERb_XSP2: Attagene TRANS-FACTORIAL Multi-Species (XSP2) HepG2 Assay for human Estrogen Receptor (ERb) (AID 2283813).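 Note: actives raise reporter mRNA above DMSO so AC50 reflects agonist induction.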 An outline of the steps: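 HepG2 cells transiently transfected with GAL4-UAS reporter units and chimeric human ERb-Gal4, 24 h exposure. Reporter mRNA quantified by RT-PCR with FAM labelling, HpaI digestion and capillary electrophoresis; gain of signal versus DMSO.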

Assay [4] concerns the target GAL4 Transcription Factor (Internal Marker), GAL4 (gene 855828) (UniProt P04386). Kind of assay: ATG_GAL4_XSP2: Attagene TRANS-FACTORIAL Multi-Species (XSP2) HepG2 Assay for GAL4 Transcription Factor (Internal Marker) (AID 2283814).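 Note: GAL4 reporter mRNA background control in MRTU transfected cells not a receptor target.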 Summed up:
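HepG2 cells transiently transfected with GAL4-UAS reporter units, stimulated with 3 nM 6-alpha-fluorotestosterone plus 1.5 nM norgestrel, dosed 24 h. Reporter mRNA by RT-PCR/capillary electrophoresis; gain-of-signal fit versus DMSO, background control.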

Assay [5] addresses zebrafish Estrogen Receptor (ER1), esr1 (gene 259252) (UniProt P57717). In words: ATG_zfER1_XSP2: Attagene TRANS-FACTORIAL Multi-Species (XSP2) HepG2 Assay for zebrafish Estrogen Receptor (ER1) (AID 2283816). An outline of the steps:
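HepG2 cells transiently transfected with a GAL4-UAS reporter and a chimeric zebrafish ER1-Gal4 construct, dosed 24 h. Reporter mRNA quantified by RT-PCR, labelling, HpaI digestion and capillary electrophoresis, relative to DMSO.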

Assay [6] deals with chicken Estrogen Receptor (ERa), ESR1 (gene 396099) (UniProt P06212). In words: ATG_chERa_XSP2: Attagene TRANS-FACTORIAL Multi-Species (XSP2) HepG2 Assay for chicken Estrogen Receptor (ERa) (AID 2283817).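 Note: actives raise reporter signal above DMSO so AC50 reflects ER activation.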 Summed up:
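HepG2 cells transiently transfected with multiplexed GAL4-UAS reporter units expressing chimeric chicken ERa-Gal4; 24 h compound exposure. Reporter mRNA measured by RT-PCR with 6-FAM labelling, HpaI digestion and capillary electrophoresis; gain-of-signal fitted versus DMSO.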

The test system of assay [7] is zebrafish Estrogen Receptor (ER2a), gene 317734. In words: ATG_zfER2a_XSP2: Attagene TRANS-FACTORIAL Multi-Species (XSP2) HepG2 Assay for zebrafish Estrogen Receptor (ER2a) (AID 2283818).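 Note: hits raise reporter mRNA so AC50 reflects activation of zebrafish ER2a.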 Summed up: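 HepG2 cells transiently transfected with GAL4-UAS reporter units and chimeric zebrafish ER2a-Gal4, exposed 24 h; medium contains 3 nM 6-alpha-fluorotestosterone and 1.5 nM norgestrel. Reporter mRNA quantified by RT-PCR, HpaI digestion, capillary electrophoresis; gain versus DMSO.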

Assay [8] concerns frog Estrogen Receptor (ER), gene 398734. Kind of assay: ATG_frER1_XSP2: Attagene TRANS-FACTORIAL Multi-Species (XSP2) HepG2 Assay for frog Estrogen Receptor (ER) (AID 2283821).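 Note: hits raise reporter mRNA above DMSO baseline so potency means agonist or activator.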 An outline of the steps: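 HepG2, transient MRTU transfection, chimeric NR-GAL4/UAS reporters; 24 h compound exposure, 24-well. Readout: reporter mRNA via RT-PCR + capillary electrophoresis, fluorescence. Positive fit vs DMSO baseline.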

For assay [9], the system named is zebrafish Estrogen Receptor (ER2b), gene 317733. In words: ATG_zfER2b_XSP2: Attagene TRANS-FACTORIAL Multi-Species (XSP2) HepG2 Assay for zebrafish Estrogen Receptor (ER2b) (AID 2283823).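 Note: fitted upward as reporter gain over DMSO so potency reflects activation.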 An outline of the steps:
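Transfect HepG2 with GAL4-UAS reporter constructs; dose chemicals, 24 h; isolate RNA, RT-PCR, FAM-label, HpaI digest; capillary electrophoresis. Gain-of-signal vs DMSO.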

Assay [10] concerns zebrafish Androgen Receptor (AR), gene 100005148. Kind of assay: ATG_zfAR_XSP2: Attagene TRANS-FACTORIAL Multi-Species (XSP2) HepG2 Assay for zebrafish Androgen Receptor (AR) (AID 2283825).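 Note: hits raise reporter mRNA above DMSO so AC50 reflects agonist-type gain.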 An outline of the steps:
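Zebrafish AR–GAL4 chimera transiently expressed with GAL4-UAS reporter in HepG2 cells, co-stimulated with 3 nM 6-alpha-fluorotestosterone and 1.5 nM norgestrel; 24 h dosing, reporter mRNA read by RT-PCR/capillary electrophoresis versus DMSO.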

The target in assay [11] is Estrogen receptor (Homo sapiens) (UniProt P03372). In words: ATG_hERa_XSP2: Attagene TRANS-FACTORIAL Multi-Species (XSP2) HepG2 Assay for human Estrogen Receptor (ERa) (AID 2283827). Summed up: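 HepG2 cells transiently transfected with multiplexed GAL4-UAS reporters driven by chimeric receptor-Gal4 proteins, dosed 24 h with 3 nM 6-alpha-fluorotestosterone and 1.5 nM norgestrel present. Reporter mRNA by RT-PCR and capillary electrophoresis; gain-of-signal fit versus DMSO.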
Sequence of Estrogen receptor (Homo sapiens) (P03372 whole entry, looked up, the tested form may be a part): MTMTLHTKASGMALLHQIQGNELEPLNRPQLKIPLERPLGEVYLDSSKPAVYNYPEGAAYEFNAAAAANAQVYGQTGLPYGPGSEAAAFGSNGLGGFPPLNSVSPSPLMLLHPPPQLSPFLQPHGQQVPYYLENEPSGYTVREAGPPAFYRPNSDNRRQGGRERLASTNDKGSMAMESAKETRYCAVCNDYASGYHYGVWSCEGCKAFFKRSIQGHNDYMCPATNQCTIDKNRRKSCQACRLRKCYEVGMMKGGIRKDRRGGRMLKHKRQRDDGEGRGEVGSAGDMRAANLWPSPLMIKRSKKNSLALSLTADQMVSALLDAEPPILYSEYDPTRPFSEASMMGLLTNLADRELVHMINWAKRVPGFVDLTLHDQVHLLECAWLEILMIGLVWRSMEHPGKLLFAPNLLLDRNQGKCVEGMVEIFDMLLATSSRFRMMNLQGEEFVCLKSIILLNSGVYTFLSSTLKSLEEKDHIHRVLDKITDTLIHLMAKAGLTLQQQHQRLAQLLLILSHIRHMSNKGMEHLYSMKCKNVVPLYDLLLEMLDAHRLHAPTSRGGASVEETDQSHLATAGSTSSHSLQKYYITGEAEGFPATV

For assay [12], the system named is frog Estrogen Receptor (ER2), gene 100174814. Kind of assay: ATG_frER2_XSP2: Attagene TRANS-FACTORIAL Multi-Species (XSP2) HepG2 Assay for frog Estrogen Receptor (ER2) (AID 2283828). Summed up:
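Human liver HepG2, transient MRTU transfection (TRANS format, exogenous NR–Gal4). 24 h cpd exposure. Total RNA → RT → PCR → FAM label → HpaI cut → CE. Positive direction vs DMSO.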

Assay [13] deals with Peroxisome proliferator-activated receptor gamma (Homo sapiens) (UniProt P37231). In words: ATG_hPPARg_XSP2: Attagene TRANS-FACTORIAL Multi-Species (XSP2) HepG2 Assay for human Peroxisome Proliferator-activated Receptor gamma (PPARg) (AID 2283829).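 Note: actives raise reporter mRNA above DMSO so AC50 reflects PPARg activation.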 Summed up: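 Transient MRTU transfection, HepG2; TRANS format (exogenous NR-Gal4 chimeras). 24 h chemical exposure with 3 nM 6-alpha-fluorotestosterone and 1.5 nM norgestrel present. Readout: reporter mRNA via RT-PCR/CE fluorescence, up-direction vs DMSO.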
Sequence of Peroxisome proliferator-activated receptor gamma (Homo sapiens) (P37231 whole entry, looked up, the tested form may be a part): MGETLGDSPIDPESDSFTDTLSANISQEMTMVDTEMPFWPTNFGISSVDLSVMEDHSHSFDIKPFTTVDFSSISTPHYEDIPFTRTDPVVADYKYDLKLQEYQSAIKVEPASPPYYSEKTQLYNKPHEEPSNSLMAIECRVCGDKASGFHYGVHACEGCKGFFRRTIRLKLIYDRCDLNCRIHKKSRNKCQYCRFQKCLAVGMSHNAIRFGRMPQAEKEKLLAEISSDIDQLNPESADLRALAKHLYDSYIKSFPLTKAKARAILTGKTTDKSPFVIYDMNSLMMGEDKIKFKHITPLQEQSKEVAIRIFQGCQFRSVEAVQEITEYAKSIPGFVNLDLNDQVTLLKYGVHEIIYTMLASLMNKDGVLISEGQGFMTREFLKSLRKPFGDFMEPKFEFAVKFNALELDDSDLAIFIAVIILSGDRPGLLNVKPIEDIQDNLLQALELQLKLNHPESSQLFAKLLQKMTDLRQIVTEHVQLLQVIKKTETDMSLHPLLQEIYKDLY

For assay [14], the target named is mouse Peroxisome Proliferator-activated Receptor gamma (PPARg), Pparg (gene 19016) (UniProt P37238). In words: ATG_mPPARg_XSP2: Attagene TRANS-FACTORIAL Multi-Species (XSP2) HepG2 Assay for mouse Peroxisome Proliferator-activated Receptor gamma (PPARg) (AID 2283830).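 Note: hits are gains in reporter mRNA above DMSO so AC50 marks activation.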 Summed up:
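HepG2 cells transiently transfected with GAL4-UAS reporter units for chimeric NR-Gal4 proteins including mouse PPARg, exposed 24 h; medium contained 3 nM 6-alpha-fluorotestosterone and 1.5 nM norgestrel. Reporter mRNA quantified by RT-PCR, HpaI digestion and capillary electrophoresis, vs DMSO.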

For assay [15], the target named is Nuclear receptor subfamily 1 group I member 2 (Mus musculus) (UniProt O54915). In words: ATG_mPXR_XSP2: Attagene TRANS-FACTORIAL Multi-Species (XSP1) HepG2 Assay for mouse Pregnane X Receptor (PXR) (AID 2283831). An outline of the steps:
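Transient HepG2 transfection, multiplexed GAL4-UAS reporters, NR-GAL4 chimeras. 24 h compound exposure. Readout: reporter mRNA, RT-PCR, fluorescent capillary electrophoresis; positive direction vs DMSO baseline.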

Assay [16] has as its system turtle Androgen Receptor (AR), gene 101947425. In words: ATG_trAR_XSP2: Attagene TRANS-FACTORIAL Multi-Species (XSP2) HepG2 Assay for turtle Androgen Receptor (AR) (AID 2283815). Summed up:
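HepG2 cells transiently transfected with GAL4-UAS reporter units for chimeric NR-Gal4 receptors; 24 h dosing in presence of 3 nM 6-alpha-fluorotestosterone and 1.5 nM norgestrel. Reporter mRNA by RT-PCR and capillary electrophoresis, gain of signal versus DMSO.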

Assay [17] relates to chicken Androgen Receptor (AR), gene 422165. In words: ATG_chAR_XSP2: Attagene TRANS-FACTORIAL Multi-Species (XSP2) HepG2 Assay for chicken Androgen Receptor (AR) (AID 2283819).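 Note: hits raise reporter mRNA above DMSO so potency is for activation.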 An outline of the steps: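 HepG2 cells transiently transfected with chicken AR–GAL4 chimeric reporter constructs, stimulated with 3 nM 6-alpha-fluorotestosterone plus 1.5 nM norgestrel, dosed 24 h. Reporter mRNA quantified by RT-PCR and capillary electrophoresis; gain of signal fitted versus DMSO.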

In assay [18] the test system is frog Androgen Receptor (AR), gene 399456. In words: ATG_frAR_XSP2: Attagene TRANS-FACTORIAL Multi-Species (XSP2) HepG2 Assay for frog Androgen Receptor (AR) (AID 2283824).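 Note: actives raise reporter signal above DMSO so AC50 reflects agonist-like induction.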 An outline of the steps: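 HepG2 cells transiently transfected with GAL4-UAS reporter units and frog (Xenopus laevis) AR-Gal4 chimera; reporter mRNA measured 24 h after dosing by RT-PCR and capillary electrophoresis. Gain of signal fitted relative to DMSO baseline.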

Assay [19] is described as follows: ATG_M_19_XSP2: Attagene TRANS-FACTORIAL Multi-Species (XSP2) HepG2 Assay for M32 Transcription Factor (Internal Marker) (AID 2283822). An outline of the steps:
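Internal background marker in a multi-species nuclear receptor TRANS panel: transfected HepG2 cells exposed 24 h, with 3 nM 6-alpha-fluorotestosterone and 1.5 nM norgestrel present. Readout is RT-PCR of reporter transcripts resolved by capillary electrophoresis, gain-of-signal versus DMSO.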

Assay [20] concerns the target zebrafish Thyroid Hormone Receptor beta (TRb), thrb (gene 30607) (UniProt Q9PVE4). Kind of assay: ATG_zfTRb_XSP1: Attagene TRANS-FACTORIAL Multi-Species (XSP1) HepG2 Assay for zebrafish Thyroid Hormone Receptor beta (TRb) (AID 2283809). An outline of the steps: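 HepG2 cells transiently transfected with multiplexed GAL4-UAS reporter units expressing chimeric zebrafish TRb–Gal4. Dosed 24 h with 3 nM 6-alpha-fluorotestosterone present; reporter mRNA measured by RT-PCR, HpaI digestion and capillary electrophoresis; gain of signal versus DMSO.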

Sequence of zebrafish Estrogen Receptor (ER1), esr1 (gene 259252) (P57717 whole entry, looked up, the tested form may be a part): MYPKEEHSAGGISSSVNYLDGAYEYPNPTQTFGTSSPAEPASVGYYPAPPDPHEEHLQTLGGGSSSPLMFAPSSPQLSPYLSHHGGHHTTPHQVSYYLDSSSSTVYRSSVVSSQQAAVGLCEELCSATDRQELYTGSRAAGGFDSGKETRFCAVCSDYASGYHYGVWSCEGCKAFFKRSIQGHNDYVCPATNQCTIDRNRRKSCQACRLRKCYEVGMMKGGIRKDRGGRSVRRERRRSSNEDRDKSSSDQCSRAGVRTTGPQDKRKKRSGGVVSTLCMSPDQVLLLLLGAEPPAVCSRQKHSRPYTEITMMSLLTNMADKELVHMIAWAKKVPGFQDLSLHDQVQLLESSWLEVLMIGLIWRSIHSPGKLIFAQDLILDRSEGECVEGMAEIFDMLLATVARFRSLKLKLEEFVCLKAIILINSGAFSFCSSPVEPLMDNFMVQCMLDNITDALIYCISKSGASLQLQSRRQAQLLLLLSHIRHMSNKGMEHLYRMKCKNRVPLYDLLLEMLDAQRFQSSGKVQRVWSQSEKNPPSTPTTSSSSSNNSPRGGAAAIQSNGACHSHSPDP
Sequence of Estrogen receptor beta (Homo sapiens) (Q92731 whole entry, looked up, the tested form may be a part): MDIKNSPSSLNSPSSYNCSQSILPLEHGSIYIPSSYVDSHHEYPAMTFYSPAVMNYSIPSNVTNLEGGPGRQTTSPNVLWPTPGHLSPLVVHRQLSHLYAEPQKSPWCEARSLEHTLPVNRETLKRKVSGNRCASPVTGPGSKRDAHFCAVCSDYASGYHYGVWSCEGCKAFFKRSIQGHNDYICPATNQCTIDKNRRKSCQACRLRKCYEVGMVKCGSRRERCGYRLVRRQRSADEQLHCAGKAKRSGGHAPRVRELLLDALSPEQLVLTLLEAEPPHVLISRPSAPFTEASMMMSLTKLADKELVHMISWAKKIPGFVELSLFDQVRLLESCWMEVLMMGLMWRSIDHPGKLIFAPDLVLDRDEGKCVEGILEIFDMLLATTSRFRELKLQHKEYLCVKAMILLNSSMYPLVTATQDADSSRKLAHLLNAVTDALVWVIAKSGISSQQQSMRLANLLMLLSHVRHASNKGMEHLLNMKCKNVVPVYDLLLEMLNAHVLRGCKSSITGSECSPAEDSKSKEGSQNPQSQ
Sequence of Nuclear receptor subfamily 1 group I member 2 (Mus musculus) (O54915 whole entry, looked up, the tested form may be a part): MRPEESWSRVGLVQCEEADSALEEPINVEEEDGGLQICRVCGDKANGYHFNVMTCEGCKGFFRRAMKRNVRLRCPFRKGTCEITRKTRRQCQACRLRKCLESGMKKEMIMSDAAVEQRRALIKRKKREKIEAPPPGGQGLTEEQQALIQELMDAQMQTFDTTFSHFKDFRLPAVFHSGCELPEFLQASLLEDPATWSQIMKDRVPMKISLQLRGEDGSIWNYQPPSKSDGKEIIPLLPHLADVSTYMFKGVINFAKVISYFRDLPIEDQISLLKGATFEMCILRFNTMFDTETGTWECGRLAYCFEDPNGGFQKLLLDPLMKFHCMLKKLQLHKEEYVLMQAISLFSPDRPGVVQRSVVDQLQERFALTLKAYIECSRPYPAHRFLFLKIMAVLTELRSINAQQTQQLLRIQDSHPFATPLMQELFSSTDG
Sequence of GAL4 Transcription Factor (Internal Marker), GAL4 (gene 855828) (P04386 whole entry, looked up, the tested form may be a part): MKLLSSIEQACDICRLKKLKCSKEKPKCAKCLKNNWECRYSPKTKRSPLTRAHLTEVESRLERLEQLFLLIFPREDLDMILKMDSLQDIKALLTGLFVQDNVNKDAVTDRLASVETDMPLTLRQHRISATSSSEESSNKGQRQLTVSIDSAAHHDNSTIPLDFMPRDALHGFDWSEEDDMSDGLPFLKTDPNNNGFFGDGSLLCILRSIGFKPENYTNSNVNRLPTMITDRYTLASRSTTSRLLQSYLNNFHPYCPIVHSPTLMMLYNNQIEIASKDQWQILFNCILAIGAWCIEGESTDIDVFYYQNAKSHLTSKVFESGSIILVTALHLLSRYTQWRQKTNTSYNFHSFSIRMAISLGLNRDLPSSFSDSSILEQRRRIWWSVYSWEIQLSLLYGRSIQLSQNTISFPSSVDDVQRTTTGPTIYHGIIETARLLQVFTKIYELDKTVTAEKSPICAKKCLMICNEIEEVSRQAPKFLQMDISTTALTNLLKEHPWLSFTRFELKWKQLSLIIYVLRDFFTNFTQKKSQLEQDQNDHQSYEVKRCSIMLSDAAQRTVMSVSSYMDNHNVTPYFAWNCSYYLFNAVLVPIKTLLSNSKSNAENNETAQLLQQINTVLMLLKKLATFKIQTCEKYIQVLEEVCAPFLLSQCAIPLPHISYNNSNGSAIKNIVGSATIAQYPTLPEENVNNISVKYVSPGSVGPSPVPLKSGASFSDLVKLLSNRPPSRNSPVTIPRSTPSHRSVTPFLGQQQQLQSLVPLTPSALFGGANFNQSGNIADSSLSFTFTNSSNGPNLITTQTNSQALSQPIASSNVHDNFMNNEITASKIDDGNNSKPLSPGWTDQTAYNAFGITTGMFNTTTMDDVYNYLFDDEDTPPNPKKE
Sequence of chicken Estrogen Receptor (ERa), ESR1 (gene 396099) (P06212 whole entry, looked up, the tested form may be a part): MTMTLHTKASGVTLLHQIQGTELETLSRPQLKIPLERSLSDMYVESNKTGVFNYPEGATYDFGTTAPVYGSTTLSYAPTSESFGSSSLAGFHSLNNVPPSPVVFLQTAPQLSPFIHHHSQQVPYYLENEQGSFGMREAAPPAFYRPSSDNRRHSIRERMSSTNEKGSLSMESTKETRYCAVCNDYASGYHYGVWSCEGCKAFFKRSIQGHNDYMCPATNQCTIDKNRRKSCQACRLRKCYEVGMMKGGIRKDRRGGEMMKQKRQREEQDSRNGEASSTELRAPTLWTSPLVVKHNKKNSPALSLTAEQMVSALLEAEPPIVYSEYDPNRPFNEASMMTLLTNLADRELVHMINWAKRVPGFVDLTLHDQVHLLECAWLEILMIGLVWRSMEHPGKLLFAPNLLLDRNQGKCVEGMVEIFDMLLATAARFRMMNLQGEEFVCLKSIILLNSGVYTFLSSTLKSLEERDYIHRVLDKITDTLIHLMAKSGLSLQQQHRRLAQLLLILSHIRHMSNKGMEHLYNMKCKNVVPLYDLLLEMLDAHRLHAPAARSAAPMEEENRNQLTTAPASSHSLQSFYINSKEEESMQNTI
Sequence of mouse Peroxisome Proliferator-activated Receptor gamma (PPARg), Pparg (gene 19016) (P37238 whole entry, looked up, the tested form may be a part): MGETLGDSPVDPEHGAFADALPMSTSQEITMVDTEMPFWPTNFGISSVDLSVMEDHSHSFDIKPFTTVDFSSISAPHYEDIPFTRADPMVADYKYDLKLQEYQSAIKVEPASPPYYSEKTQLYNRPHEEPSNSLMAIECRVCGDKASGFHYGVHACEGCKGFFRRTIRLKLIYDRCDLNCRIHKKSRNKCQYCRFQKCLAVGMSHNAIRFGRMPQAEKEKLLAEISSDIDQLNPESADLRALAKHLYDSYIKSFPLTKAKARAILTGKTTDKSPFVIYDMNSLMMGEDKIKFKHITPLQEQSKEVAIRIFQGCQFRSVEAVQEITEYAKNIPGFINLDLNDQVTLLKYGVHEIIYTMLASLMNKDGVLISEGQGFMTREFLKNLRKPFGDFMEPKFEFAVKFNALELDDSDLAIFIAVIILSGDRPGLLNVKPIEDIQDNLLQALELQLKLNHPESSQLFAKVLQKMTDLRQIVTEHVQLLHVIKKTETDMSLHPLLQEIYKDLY
Sequence of zebrafish Thyroid Hormone Receptor beta (TRb), thrb (gene 30607) (Q9PVE4 whole entry, looked up, the tested form may be a part): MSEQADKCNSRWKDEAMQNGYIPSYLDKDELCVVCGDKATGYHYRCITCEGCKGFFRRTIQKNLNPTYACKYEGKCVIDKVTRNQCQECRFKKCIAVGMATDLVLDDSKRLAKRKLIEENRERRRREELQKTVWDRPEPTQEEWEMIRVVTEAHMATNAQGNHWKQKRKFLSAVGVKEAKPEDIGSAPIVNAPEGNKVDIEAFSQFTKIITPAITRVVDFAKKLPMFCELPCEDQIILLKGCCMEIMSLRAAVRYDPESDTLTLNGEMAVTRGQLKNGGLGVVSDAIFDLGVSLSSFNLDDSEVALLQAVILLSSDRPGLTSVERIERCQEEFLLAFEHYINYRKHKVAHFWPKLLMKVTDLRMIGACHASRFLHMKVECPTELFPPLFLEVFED

On to `CCCCCCCCCCCCc1ccc(O)cc1`, for which the call in [1], in [3], in assay [4], in assay [7], in [10] and in [13] was inactive. Besides, the compound was classed as inactive in assay [14]. The AC50 in assay [2] is 327 nM (active) and 57.8 nM (active); in [5], 470 nM (active); in [6], 526 nM (active) and 135 nM (active); in assay [8], 274 nM (active) and 44 nM (active); in assay [9], 377 nM (active) and 126 nM (active); in assay [11] it was 546 nM (active) and 167 nM (active). For the same compound, the AC50 is 610 nM (active) and 239 nM (active) in assay [12]; 0.259 µM (active) in assay [15].

`CC(CCC(=O)O)(c1ccc(O)cc1)c1ccc(O)cc1`: the call in assay [1], in [2], in assay [3], in [4], in [16] and in assay [5] was inactive. For the same compound, the result in assay [6], in assay [17], in [8], in [18], in [10] and in assay [12] was inactive. Further, the result in assay [13], in assay [14] and in assay [15] was inactive. Further, the AC50 in assay [5] was 134000 nM (active); in assay [7] it was 46.6 µM (active) and 34.7 µM (active); in assay [9], 42.6 µM (active) and 13.2 µM (active); in [11] it was 17.4 µM (active) and 2.94 µM (active); in assay [12], 27.5 µM (active); in assay [15] it was 100 µM (active).

With `Oc1ccc(-c2ccccc2)c(Cl)c1`, the half-maximal activity concentration (AC50) in assay [2] was 4.73 µM (active) and 2.56 µM (active); in assay [3], 8.87 µM (active) and 8.92 µM (active); in [5], 17.3 µM (active) and 20.1 µM (active); in [6] it was 5.68 µM (active) and 2.43 µM (active); in assay [7] it was 4.34 µM (active) and 9.01 µM (active); in assay [9], 9.03 µM (active) and 7 µM (active). Also, the AC50 was 5.18 µM (active) and 4.36 µM (active) in [11]; 5.62 µM (active) and 3.17 µM (active) in assay [12]; 33.4 µM (active) and 28.7 µM (active) in [13]; 33.4 µM (active) in assay [14]. Further, the outcome in [8], in assay [19] and in assay [15] was inactive.

In the case of `N#Cc1ccc(C2CCCc3cncn32)cc1` (centres undefined), the outcome in [1], in assay [2], in assay [5], in [7], in assay [17] and in assay [9] was inactive. The compound was classed as inactive in assay [11], in assay [12], in assay [13], in assay [14] and in assay [15]. The values for the concentration at half-maximal activity (AC50) in assay [8] and in [9] were 50 µM (active) and 93.7 µM (active), respectively.

In the case of `CC(C)(C)NC(=O)[C@H]1CC[C@H]2[C@@H]3CC[C@H]4NC(=O)C=C[C@]4(C)[C@H]3CC[C@]12C`, the outcome in assay [20], in assay [1], in assay [2], in assay [4], in assay [6] and in assay [8] was inactive. In assay [14], the compound was called inactive. The AC50 in assay [7] is 142 µM (active); in assay [9] it was 67.5 µM (active); in assay [11], 33.5 µM (active); in assay [12], 100 µM (active); in assay [15] it was 2.09 µM (active).
